From PubChem BioAssay AID2783 (National Center for Advancing Translational Sciences (NCATS), 2010) come the findings set out here.

Structures are written as SMILES. Results filed as inconclusive are left out. A number with no mark means an inactive call. Calls follow the shape of the dose curve; as a rule, active = well fitted inhibition curve with a large enough effect in the polarisation, with a control signal flat (not every such curve was filed as active); inconclusive = small, poorly fitted or top-dose-only effect, or effect the other way, or a change in a side signal; inactive = no such curve, though single readings can be large or run the other way; the % refers to the polarisation.
% is scaled to controls: 0 for no effect and ±100 for the full control effect.

Sequence of Menin (Homo sapiens) (O00255 whole entry, looked up): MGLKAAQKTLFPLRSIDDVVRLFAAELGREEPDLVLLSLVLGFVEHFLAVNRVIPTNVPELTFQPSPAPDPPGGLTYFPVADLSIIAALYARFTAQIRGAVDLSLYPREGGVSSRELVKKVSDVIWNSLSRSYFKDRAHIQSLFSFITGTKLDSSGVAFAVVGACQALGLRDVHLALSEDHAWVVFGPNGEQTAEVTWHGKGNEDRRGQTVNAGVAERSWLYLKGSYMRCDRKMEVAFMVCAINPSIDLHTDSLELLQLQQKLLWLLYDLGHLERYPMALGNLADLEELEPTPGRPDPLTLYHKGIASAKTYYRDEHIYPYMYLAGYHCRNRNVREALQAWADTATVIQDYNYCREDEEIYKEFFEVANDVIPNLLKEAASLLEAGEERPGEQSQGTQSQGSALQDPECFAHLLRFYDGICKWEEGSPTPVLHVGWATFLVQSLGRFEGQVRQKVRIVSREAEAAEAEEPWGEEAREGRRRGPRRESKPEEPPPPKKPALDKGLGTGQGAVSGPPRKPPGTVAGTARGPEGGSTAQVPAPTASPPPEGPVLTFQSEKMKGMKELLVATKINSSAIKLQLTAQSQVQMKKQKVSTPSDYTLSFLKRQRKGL

This assay has as its target Menin (Homo sapiens) (UniProt O00255). Put plainly: Confirmation of Inhibitors Targeting the Menin-MLL Interaction in MLL Related Leukemias: Competition With Fluorescein Labeled MLL-derived Peptide. The settings on record: Fluorescence polarization, fluorescein-MLL peptide displacement from menin; series mostly up to 100 µM; activity change, negative = inhibition: at the top concentration. An excerpt: qHTS Assay for Inhibitors Targeting the Menin-MLL Interaction in MLL Related Leukemias
NIH Chemical Genomics Center [NCGC]
NIH Molecular Libraries Probe Centers Network [MLPCN]
Assay Submitter (PI): Jolanta Grembecka, Tomasz Cierpicki, University of Virginia
Translocations of the MLL (Mixed Lineage Leukemia) gene are frequently found in human leukemias affecting both children and adults. Fusion of MLL to one of more than 60 genes results in generation of oncogenic proteins upregulating Hox genes, which are vital to blood cell development. Patients harboring fusion of the MLL gene suffer from aggressive leukemias and respond poorly to available therapies. All of the oncogenic fusion proteins have a preserved N-terminal fragment of MLL that has been identified to interact with menin. It has been recently discovered that association with menin is critical to the leukemogenic activity of the MLL fusion oncoproteins. Selective targeting of the menin-MLL interaction could provide an attractive therapeutic approach to develop novel drugs for MLL-related leukemias. Small molecules blocking the menin-MLL interaction should reverse the oncogenic potential of MLL fusion proteins.
We have developed and optimized a fluorescence polarization-based assay for the identification of Menin-MLL inhibitors. The assay was run employing two different MLL-derived peptides. The present assay uses a 12 amino acid peptide labeled with fluorescein at its N-terminus. This peptide consists of the menin high affinity binding motif from MLL and is potently bound by menin. Another peptide with a mutated sequence, labeled with Texas Red, was used in parallel as a less stringent screen for inhibitors.
The present assay was run to confirm the activity of hits from the primary screen.
The Menin protein, the MLL-wild type (w.t.) derived peptide (N-terminal 12 amino acids), the MLL-derived peptide labeled with Texas Red and the MLL-w.t. peptide labeled with Fluorescein were kindly supplied by laboratory of Dr. Jolanta Grembecka, University of Virginia. All protein and peptide solutions were stored in single use aliquots at -80C. The Eu3+ Cyrptate-conjugated mouse monoclonal antibody anti-6 Histidine (Eu3+-AB) and the Streptavidin-XL665 conjugate (XL665) were purchased from Cisbio International (Bedford, MA). All antibody and XL665 conjugate solution stocks were stored in single use aliquots at -20C. The Buffer components for all assays were purchased from Sigma-Aldrich (St. Louis, MO) and Invitrogen (Carlsbad, CA).
1. FP reaction buffer: 50 mM Tris-HCl pH 7.5, 50 mM NaCl, 1mM DTT.
Before use, 0.05% BSA is added.
2. Menin protein, MLL-w.t. labeled with fluorescein, MLL-mutant peptide labeled with texas red.
Stored in singe use aliquots at -80C.
3. MLL-w.t. unlabeled peptide as positive control: 10 uM final in FP buffer.
1. Prepare Menin at 200 nM, MLL-w.t.-fluorescein at 25 nM, and MLL-mutant-texas red at 50 nM mixture in FP buffer.
2. Prepare Menin at 200 nM, MLL-w.t.-fluorescein at 25 nM, MLL-mutant-texas red at 50 nM, and 10 uM MLL-w.t. unlabeled mixture in FP buffer.
3. Prepare MLL-w.t.-fluorescein at 25 nM and MLL-mutant-texas red at 50 nM mixture in FP buffer.
3. Dispense 4 ul per well of reagent in step 1 in columns 2, 4 - 48 in a black 1536 well plate, dispense 4 ul per well of reagents from steps 2 and 3 in columns 1 and 3 respectively. Incubate plate at ambient for 15 minutes.
4. Transfer 23 nl per well of compound to plate and incubate at ambient for 1 hr.
5. Read fluorescence polarization for each label using the PerkinElmer Envision.
Envision protocol for fluorescein: FITC FP Dual Enh Mirror, Excitation filter 480, Emission filter (1) P-pol 535, Emission filter (2) S-pol 535
Envision protocol for texas red: FP Dual Enh Mirror, Excitation filter 555, Emission filter (1) P-pol 632, Emission filter (2) S-pol 632
On the technique in general: Fluorescence polarisation rises when a labelled molecule tumbles more slowly, as on binding a larger partner.
As for `CCOC(=O)Cc1csc(NC(=O)c2c(O)c3ccccc3n(CCC(C)C)c2=O)n1`, the “activity change, negative = inhibition” value is -5.01%.

For the molecule `O=C(O)CN1C(=O)CN=C(c2ccccn2)c2cc(Cl)ccc21`, the “activity change, negative = inhibition” value is 0.244% [at 288 µM]. The result for `O=c1oc2ccccc2c(O)c1C(c1ccccn1)c1c(O)c2ccccc2oc1=O` reads -5.18%; that for `Cc1cc(C(=O)NP(=O)(N2CCOCC2)N2CCOCC2)c(C)n1C1CC1`, -16%; that for `COc1ccc(C(O)P(=O)(Oc2ccccc2)Oc2ccccc2)cc1` (stereo not given), -6.17% [at 288 µM]. The result for `CC[C@]12C=CCN3CC[C@@]4(c5ccc(OC)cc5N(C)[C@H]4[C@@](O)(C(=O)OC)[C@@H]1OC(C)=O)C32` (stereo not given in full) reads -14.9%. The result for `C[N+](C)(C)CC#CCN1CCCC1=O` reads -1.22% [at 288 µM]; that for `O=C1NC(=O)C(=Cc2ccc3ccccc3c2)C(=O)N1`, -8.04% [at 288 µM]; that for `CCCCCn1c(=O)c(C(=O)Nc2nc(CC(=O)OCC)cs2)c(O)c2ccccc21`, -14.2%. As to `C[C@@H]1CC[C@@]2(NC1)O[C@H]1C[C@H]3[C@@H]4CC=C5C[C@@H](O)CC[C@]5(C)[C@H]4CC[C@]3(C)[C@H]1[C@@H]2C`, the “activity change, negative = inhibition” value was -4.43%. With `CCOP(=O)(OCC)C(NC(=O)c1ccccc1C)C(Cl)(Cl)Cl` (stereo not given) the figure was 3.33% [at 288 µM]. The result for `OC12C3C4CC5C6C4C1C6C(C53)N2CCc1cccc(F)c1` (stereo not given) reads -3.88%. In the case of `COc1cc(/C=N/n2cnnc2)ccc1OC(=O)N(C)C`, the “activity change, negative = inhibition” value was -5.61% [at 288 µM].

`CCCCn1c(=O)c(C(=O)Nc2ccsc2C(=O)OC)c(O)c2ccccc21`: the “activity change, negative = inhibition” value is 5.42%.

As for `O=C(Nc1ccc2ccccc2c1)c1nn(C23CC4CC(CC(C4)C2)C3)cc1Br`, the “activity change, negative = inhibition” value was -12.5%.
